Assay [1] is described as follows: ATG_PPRE_CIS: Attagene CIS-FACTORIAL HepG2 Assay for human Peroxisome Proliferator-activated Response Element (PPRE) (AID 2282958). The conditions noted are these: HepG2 PPRE cis-element reporter, Attagene transcription factor profiling; actives raise or lower the signal. Put shortly:
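HepG2, transient MRTU transfection (cis promoter elements, endogenous TFs). 24 h dosing. RNA → oligo(dT) RT → PCR → 6-FAM primer extension → HpaI digest → CE. Bidirectional fit vs DMSO.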

Assay [2] can be described thus: ATG_RORE_CIS: Attagene CIS-FACTORIAL HepG2 Assay for human RAR-related Orphan Receptor Element (RORE) (AID 2282959). The conditions noted are these: HepG2 Attagene cis-factorial RORE reporter, mRNA; actives raise or lower the signal. In outline:
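Transient MRTU transfection of human HepG2 liver cells (FuGene 6); 24 h compound exposure; TriZol RNA, oligo(dT) RT, PCR, FAM labeling, HpaI cut, CE fragment analysis. DMSO = negative control/baseline.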

The nature of assay [3]: ATG_Sox_CIS: Attagene CIS-FACTORIAL HepG2 Assay for human SRY-box transcription factor (SOX) (AID 2282960). The conditions noted are these: HepG2 Attagene cis-factorial SOX reporter, mRNA; actives raise or lower the signal. In outline: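 Endogenous factor activity in human liver HepG2 cells carrying transfected cis-regulated reporter units. RNA taken 24 h post-dose, reverse-transcribed, PCR-amplified and sized by capillary electrophoresis. Gain or loss of signal fitted relative to DMSO.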

The target of assay [4] is Transcription factor Sp1 (Homo sapiens) (UniProt P08047). Kind of assay: ATG_Sp1_CIS: Attagene CIS-FACTORIAL HepG2 Assay for human Specificity Protein 1 (Sp1) (AID 2282961). The conditions noted are these: HepG2 Sp1 cis-reporter transcription, actives raise or lower the signal. In outline: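 Transient MRTU-transfected HepG2, 24 h compound exposure. Total RNA → oligo(dT) RT → PCR of reporter → 6-FAM primer extension → HpaI digest → CE. Endpoint fitted both directions vs DMSO.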
Sequence of Transcription factor Sp1 (Homo sapiens) (P08047 whole entry, looked up): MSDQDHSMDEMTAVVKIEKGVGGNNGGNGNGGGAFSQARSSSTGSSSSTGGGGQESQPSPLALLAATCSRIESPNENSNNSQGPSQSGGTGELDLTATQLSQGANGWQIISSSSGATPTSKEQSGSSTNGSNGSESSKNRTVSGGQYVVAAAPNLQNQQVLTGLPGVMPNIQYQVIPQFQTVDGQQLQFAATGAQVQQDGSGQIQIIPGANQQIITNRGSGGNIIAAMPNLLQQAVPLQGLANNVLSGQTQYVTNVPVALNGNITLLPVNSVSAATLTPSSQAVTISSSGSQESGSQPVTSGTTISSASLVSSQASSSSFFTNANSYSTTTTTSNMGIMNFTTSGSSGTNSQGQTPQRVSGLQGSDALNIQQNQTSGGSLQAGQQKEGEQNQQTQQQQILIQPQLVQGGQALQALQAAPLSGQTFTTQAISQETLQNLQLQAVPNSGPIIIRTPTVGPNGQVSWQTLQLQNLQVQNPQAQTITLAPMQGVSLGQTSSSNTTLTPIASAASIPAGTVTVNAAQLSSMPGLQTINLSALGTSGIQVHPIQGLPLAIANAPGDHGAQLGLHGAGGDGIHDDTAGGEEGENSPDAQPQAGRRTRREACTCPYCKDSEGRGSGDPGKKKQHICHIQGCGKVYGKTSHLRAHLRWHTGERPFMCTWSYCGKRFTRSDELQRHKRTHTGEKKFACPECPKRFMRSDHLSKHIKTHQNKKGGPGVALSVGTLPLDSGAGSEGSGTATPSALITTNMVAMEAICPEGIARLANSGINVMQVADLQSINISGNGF

Assay [5] can be described thus: ATG_SREBP_CIS: Attagene CIS-FACTORIAL HepG2 Assay for human Sterol Regulatory Element Binding (SREBP) (AID 2282962). The conditions noted are these: HepG2 Attagene cis-factorial SREBP reporter, mRNA; actives raise or lower the signal. Put shortly: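 Transfected HepG2 (cis-regulated reporter library, endogenous TFs) → compound 24 h → total RNA → oligo(dT) RT → reporter-specific PCR → FAM primer extension, HpaI cut → CE fluorescence. Fit bidirectional vs DMSO.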

Assay [6] can be described thus: ATG_TA_CIS: Attagene CIS-FACTORIAL HepG2 Assay for human TA Basal Promoter (AID 2282964). The conditions noted are these: HepG2 Attagene CIS-factorial TA basal promoter reporter; actives raise or lower the signal. In outline: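 Multiplexed mRNA reporter assay, HepG2, 24 h. Reporter cDNA amplified, 6-FAM primer-extended, HpaI-cut, CE-sized; DMSO = negative control and baseline.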

Assay [7] is described as follows: ATG_TCF_b_cat_CIS: Attagene CIS-FACTORIAL HepG2 Assay for human T-Cell-Factor with beta-catenin (TCF/b-cat) (AID 2282965). The conditions noted are these: HepG2 TCF/beta-catenin cis-reporter transcription, actives raise or lower the signal. Put shortly: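 Endogenous transcription factor activity is captured through cis-promoter reporter constructs transiently introduced into human HepG2 liver cells. Induced reporter mRNA is measured after 24 h and fitted bidirectionally relative to DMSO.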

Assay [8] is described as follows: ATG_TAL_CIS: Attagene CIS-FACTORIAL HepG2 Assay for human TAL Basal Promoter (AID 2282966).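 Further: background control endpoint measuring basal TAL promoter reporter mRNA not a specific factor.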 The conditions noted are these: HepG2 Attagene cis-factorial TAL promoter reporter; actives raise or lower the signal. Put shortly:
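HepG2 cells transiently transfected with multiplexed cis-promoter reporter units, dosed 24 h. Reporter mRNA quantified by RT-PCR, 6-FAM labelling, HpaI digestion and capillary electrophoresis; TAL basal promoter serves as background control, fitted bidirectionally versus DMSO.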

Assay [9] can be described thus: ATG_TGFb_CIS: Attagene CIS-FACTORIAL HepG2 Assay for human Transforming Growth Factor (TGF) (AID 2282967). The conditions noted are these: HepG2 Attagene CIS TGFb reporter, mRNA transcription; actives raise or lower the signal. In outline: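 Transcript-level reporter readout: HepG2 transfectants, 24 h exposure, RNA to cDNA, reporter-specific PCR, fluorescent primer extension, capillary sizing against ROX standards. Gain- or loss-of-signal relative to DMSO.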

The nature of assay [10]: ATG_VDRE_CIS: Attagene CIS-FACTORIAL HepG2 Assay for human Vitamin D Receptor Element (VDRE) (AID 2282968). The conditions noted are these: HepG2 VDRE cis-reporter transcription, actives raise or lower the signal. In outline: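 In transiently transfected HepG2 liver cells, gain or loss of reporter mRNA after 24 h exposure is scored relative to DMSO, using fluorescence detection by capillary electrophoresis of RT-PCR products.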

For assay [11], the target named is Steroid hormone receptor ERR1 (Homo sapiens) (UniProt P11474). Kind of assay: ATG_ERRa_TRANS: Attagene TRANS-FACTORIAL HepG2 Assay for human Estrogen-Related Receptor alpha (ERRa) (AID 2282971; active means hit-call score of the fitted dose curve at least 0.9, where 1 is the maximum). The conditions noted are these: HepG2 Attagene TRANS reporter, ERRa transactivation. Put shortly: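 HepG2 cells transiently transfected with GAL4-UAS reporter units and chimeric NR-Gal4 constructs; after 24 hour compound incubation, reporter mRNA quantified by RT-PCR, fluorescent labelling and capillary electrophoresis, gain of signal versus DMSO.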
Sequence of Steroid hormone receptor ERR1 (Homo sapiens) (P11474 whole entry, looked up, the tested form may be a part): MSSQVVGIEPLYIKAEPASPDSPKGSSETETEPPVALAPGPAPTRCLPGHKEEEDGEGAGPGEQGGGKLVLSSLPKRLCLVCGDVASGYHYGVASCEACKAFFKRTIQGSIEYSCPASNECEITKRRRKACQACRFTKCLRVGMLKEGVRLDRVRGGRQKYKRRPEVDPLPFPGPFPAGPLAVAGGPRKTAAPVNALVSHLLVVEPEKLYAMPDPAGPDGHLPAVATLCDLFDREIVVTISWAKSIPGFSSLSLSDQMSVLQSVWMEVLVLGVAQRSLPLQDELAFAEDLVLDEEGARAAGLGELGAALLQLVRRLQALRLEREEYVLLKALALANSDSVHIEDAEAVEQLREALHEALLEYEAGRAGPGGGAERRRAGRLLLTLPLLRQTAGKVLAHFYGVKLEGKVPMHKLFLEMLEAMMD

The target of assay [12] is X-box-binding protein 1 (Homo sapiens) (UniProt P17861). Kind of assay: ATG_Xbp1_CIS: Attagene CIS-FACTORIAL HepG2 Assay for human X-box Binding Protein 1 (XBP1) (AID 2282972). The conditions noted are these: HepG2 XBP1 cis-element reporter, Attagene multiplex; actives raise or lower the signal. In outline:
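HepG2, transient MRTU transfection (cis-promoter driven), 24 h compound exposure. Total RNA → oligo(dT) RT → PCR → 6-FAM labeling → HpaI cut → CE. Bidirectional fit vs DMSO.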

Assay [13] in a line: ATG_M_19_TRANS: Attagene TRANS-FACTORIAL HepG2 Assay for M19 Transcription Factor (Internal Marker) (AID 2282974; active means hit-call score of the fitted dose curve at least 0.9, where 1 is the maximum). The conditions noted are these: HepG2 Attagene TRANS-FACTORIAL M19 internal marker reporter. Put shortly: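 Fluorescence of 6-FAM-labelled reporter cDNA fragments, separated by capillary electrophoresis, served as the readout. These derived from HepG2 cells carrying transfected GAL4-UAS reporter units after 24 h dosing, with DMSO as negative control.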

Assay [14] concerns the target Signal transducer and activator of transcription 3 (Homo sapiens) (UniProt P40763). Kind of assay: ATG_STAT3_CIS: Attagene CIS-FACTORIAL HepG2 Assay for human Signal Transducer and Activator of Transcription 3 (STAT3) (AID 2282963). The conditions noted are these: HepG2, Attagene cis-factorial STAT3 reporter transcription; actives raise or lower the signal. In outline: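 After a 24 h compound incubation, total RNA from MRTU-transfected HepG2 cells was converted to cDNA and reporter sequences PCR-amplified, labelled and profiled by capillary electrophoresis. Gain and loss of signal were referenced to DMSO.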

The target of assay [15] is Estrogen receptor (Homo sapiens) (UniProt P03372). Put plainly: ATG_ERa_TRANS: Attagene TRANS-FACTORIAL HepG2 Assay for human Estrogen Receptor alpha (ERa) (AID 2282970; active means hit-call score of the fitted dose curve at least 0.9, where 1 is the maximum). The conditions noted are these: HepG2 Attagene TRANS ERa GAL4 reporter, mRNA. In outline:
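HepG2 cells transiently transfected with multiplexed GAL4-UAS reporter units read out chimeric NR-Gal4 activity. After 24 h compound exposure, reporter mRNA was quantified by RT-PCR, 6-FAM labeling, HpaI digestion and capillary electrophoresis, relative to DMSO.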

Assay [16] addresses Glucocorticoid receptor (Homo sapiens) (UniProt P04150). Kind of assay: ATG_GR_TRANS: Attagene TRANS-FACTORIAL HepG2 Assay for human Glucocorticoid Receptor (GR) (AID 2282978; active means hit-call score of the fitted dose curve at least 0.9, where 1 is the maximum;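 further: activators score as hits since higher reporter transcript over DMSO is fitted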). The conditions noted are these: HepG2 Attagene TRANS GR reporter, mRNA transcription. Put shortly:
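Fluorescent capillary-electrophoresis quantitation of reporter mRNA is the readout, taken 24 h after dosing human HepG2 cells carrying transiently transfected GAL4-UAS reporter units activated by chimeric NR-GAL4 fusions; activity scored as induction over DMSO.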

Assay [17] deals with Bile acid receptor (Homo sapiens) (UniProt Q96RI1). Kind of assay: ATG_FXR_TRANS: Attagene TRANS-FACTORIAL HepG2 Assay for Farnesoid X Receptor (FXR) (AID 2282979; active means hit-call score of the fitted dose curve at least 0.9, where 1 is the maximum;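 further: hits raise reporter mRNA above DMSO so AC50 marks FXR activation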). The conditions noted are these: HepG2 Attagene TRANS FXR-GAL4 reporter transcription. In outline:
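HepG2 cells were transiently transfected with GAL4-UAS reporters driven by chimeric NR-Gal4 proteins and dosed for 24 h. Reporter mRNA was quantified by RT-PCR, fluorescent labelling, HpaI digestion and capillary electrophoresis, with gain of signal scored versus DMSO.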

Assay [18] concerns the target Estrogen-related receptor gamma (Homo sapiens) (UniProt P62508). Kind of assay: ATG_ERRg_TRANS: Attagene TRANS-FACTORIAL HepG2 Assay for human Estrogen-Related Receptor gamma (ERRg) (AID 2282977; active means hit-call score of the fitted dose curve at least 0.9, where 1 is the maximum;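 further: hits increase reporter signal over DMSO so potencies reflect activators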). The conditions noted are these: HepG2 Attagene TRANS reporter, ERRg transactivation. In outline:
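HepG2 cells transiently transfected with multiplexed GAL4-UAS reporter units and chimeric NR-Gal4 constructs were exposed to test chemicals for 24 h. Reporter mRNA was measured by RT-PCR, 6-FAM primer extension, HpaI digestion and capillary electrophoresis; gain-of-signal versus DMSO.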

Records with an inconclusive call do not appear. The source made the active and inactive calls. How the source made its calls, unless noted: active means hit-call score of the fitted dose curve at least 0.9, where 1 is the maximum; inactive means score below 0.9.

Sequence of Estrogen receptor (Homo sapiens) (P03372 whole entry, looked up, the tested form may be a part): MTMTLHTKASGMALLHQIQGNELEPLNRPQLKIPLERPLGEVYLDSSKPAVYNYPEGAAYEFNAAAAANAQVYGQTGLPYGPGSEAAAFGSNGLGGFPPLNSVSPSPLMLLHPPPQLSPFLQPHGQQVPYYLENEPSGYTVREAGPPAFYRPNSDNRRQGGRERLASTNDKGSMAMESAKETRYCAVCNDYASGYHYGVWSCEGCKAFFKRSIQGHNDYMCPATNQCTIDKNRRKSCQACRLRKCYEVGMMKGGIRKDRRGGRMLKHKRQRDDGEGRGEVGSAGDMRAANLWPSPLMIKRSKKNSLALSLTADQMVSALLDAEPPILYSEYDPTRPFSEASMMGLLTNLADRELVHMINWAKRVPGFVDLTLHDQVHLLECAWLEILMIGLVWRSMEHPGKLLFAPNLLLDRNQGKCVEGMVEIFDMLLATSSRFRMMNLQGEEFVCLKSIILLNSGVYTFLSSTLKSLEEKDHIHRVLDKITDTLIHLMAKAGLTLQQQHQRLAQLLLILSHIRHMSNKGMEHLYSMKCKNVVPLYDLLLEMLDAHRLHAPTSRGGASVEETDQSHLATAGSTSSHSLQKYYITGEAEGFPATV
Sequence of Signal transducer and activator of transcription 3 (Homo sapiens) (P40763 whole entry, looked up): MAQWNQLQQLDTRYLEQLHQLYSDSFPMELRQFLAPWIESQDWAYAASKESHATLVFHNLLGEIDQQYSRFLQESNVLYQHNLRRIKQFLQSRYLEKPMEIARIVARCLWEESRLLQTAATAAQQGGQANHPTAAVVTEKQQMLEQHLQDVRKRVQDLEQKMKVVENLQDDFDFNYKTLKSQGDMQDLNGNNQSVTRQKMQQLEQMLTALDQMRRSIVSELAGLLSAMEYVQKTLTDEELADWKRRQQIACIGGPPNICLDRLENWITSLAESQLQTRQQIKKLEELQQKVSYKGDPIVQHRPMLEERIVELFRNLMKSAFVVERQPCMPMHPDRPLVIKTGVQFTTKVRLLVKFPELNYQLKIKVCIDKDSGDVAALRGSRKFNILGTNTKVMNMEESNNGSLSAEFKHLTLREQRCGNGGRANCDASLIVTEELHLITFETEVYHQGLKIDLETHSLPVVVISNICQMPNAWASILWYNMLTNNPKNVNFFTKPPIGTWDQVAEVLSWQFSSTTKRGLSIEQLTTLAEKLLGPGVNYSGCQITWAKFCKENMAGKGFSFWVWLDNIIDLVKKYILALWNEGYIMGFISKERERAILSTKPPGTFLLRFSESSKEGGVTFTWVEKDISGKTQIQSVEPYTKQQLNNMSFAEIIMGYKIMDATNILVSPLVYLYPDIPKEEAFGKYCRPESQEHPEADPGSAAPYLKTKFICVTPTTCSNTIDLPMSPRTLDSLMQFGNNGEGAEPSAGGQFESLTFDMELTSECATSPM
Sequence of X-box-binding protein 1 (Homo sapiens) (P17861 whole entry, looked up): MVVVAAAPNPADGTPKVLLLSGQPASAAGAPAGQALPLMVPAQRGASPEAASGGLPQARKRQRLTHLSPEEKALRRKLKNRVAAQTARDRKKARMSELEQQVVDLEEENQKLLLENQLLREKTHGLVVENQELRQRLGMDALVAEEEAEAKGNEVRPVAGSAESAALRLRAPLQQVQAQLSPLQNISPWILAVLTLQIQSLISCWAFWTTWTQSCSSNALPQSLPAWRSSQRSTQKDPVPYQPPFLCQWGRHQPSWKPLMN
Sequence of Bile acid receptor (Homo sapiens) (Q96RI1 whole entry, looked up, the tested form may be a part): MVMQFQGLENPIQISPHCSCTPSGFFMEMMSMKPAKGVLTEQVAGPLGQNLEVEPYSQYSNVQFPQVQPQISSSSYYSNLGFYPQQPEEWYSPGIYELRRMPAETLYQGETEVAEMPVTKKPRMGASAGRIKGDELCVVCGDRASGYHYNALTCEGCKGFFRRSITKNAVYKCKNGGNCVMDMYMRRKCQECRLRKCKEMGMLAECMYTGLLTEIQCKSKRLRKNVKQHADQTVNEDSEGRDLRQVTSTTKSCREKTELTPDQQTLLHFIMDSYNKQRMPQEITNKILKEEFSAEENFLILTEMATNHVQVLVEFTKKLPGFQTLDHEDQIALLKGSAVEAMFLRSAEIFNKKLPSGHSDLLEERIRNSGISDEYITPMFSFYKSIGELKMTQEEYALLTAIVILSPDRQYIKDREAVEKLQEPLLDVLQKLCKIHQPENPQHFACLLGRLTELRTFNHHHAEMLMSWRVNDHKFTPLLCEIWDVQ
Sequence of Glucocorticoid receptor (Homo sapiens) (P04150 whole entry, looked up, the tested form may be a part): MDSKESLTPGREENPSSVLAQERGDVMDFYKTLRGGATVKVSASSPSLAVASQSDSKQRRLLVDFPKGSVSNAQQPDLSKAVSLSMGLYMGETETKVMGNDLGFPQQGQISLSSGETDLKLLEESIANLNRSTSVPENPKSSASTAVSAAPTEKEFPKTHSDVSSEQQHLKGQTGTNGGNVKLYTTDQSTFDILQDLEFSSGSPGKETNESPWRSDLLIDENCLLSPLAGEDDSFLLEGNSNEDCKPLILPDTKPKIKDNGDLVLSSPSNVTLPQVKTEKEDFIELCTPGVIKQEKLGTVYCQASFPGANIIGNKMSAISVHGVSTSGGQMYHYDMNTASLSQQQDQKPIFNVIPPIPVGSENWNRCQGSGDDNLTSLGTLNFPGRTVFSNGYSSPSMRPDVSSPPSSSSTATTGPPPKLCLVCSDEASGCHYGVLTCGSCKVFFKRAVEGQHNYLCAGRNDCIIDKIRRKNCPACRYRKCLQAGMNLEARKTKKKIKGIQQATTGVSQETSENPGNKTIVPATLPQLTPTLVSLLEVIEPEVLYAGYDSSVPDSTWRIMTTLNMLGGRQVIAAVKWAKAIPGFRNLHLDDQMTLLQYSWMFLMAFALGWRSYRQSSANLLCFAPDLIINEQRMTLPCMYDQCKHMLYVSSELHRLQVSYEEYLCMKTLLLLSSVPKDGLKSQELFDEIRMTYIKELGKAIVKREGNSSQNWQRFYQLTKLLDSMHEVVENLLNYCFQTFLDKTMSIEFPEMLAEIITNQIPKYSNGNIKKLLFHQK
Sequence of Estrogen-related receptor gamma (Homo sapiens) (P62508 whole entry, looked up, the tested form may be a part): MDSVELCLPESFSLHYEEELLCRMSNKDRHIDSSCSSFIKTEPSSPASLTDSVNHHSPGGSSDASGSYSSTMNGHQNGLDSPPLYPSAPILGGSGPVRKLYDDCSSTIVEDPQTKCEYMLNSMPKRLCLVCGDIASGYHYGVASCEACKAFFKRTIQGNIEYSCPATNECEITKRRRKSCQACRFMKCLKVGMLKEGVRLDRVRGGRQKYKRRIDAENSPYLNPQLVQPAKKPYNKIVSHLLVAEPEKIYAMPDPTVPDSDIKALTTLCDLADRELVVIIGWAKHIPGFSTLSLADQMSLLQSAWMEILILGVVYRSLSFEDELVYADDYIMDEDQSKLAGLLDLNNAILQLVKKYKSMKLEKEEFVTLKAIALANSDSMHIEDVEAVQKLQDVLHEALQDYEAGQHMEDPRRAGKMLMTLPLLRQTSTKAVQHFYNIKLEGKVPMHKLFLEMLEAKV

Consider `CC(C#N)CCC#N` (centres undefined), for which the result in assay [1], in assay [2], in assay [3], in [4], in [5] and in assay [6] was inactive. Besides, the compound was called inactive in [7], in assay [8], in assay [9], in assay [10], in [11] and in assay [12]. In [13], the compound was classed as inactive.

On to `CCC(=O)C(CC(C)N(C)C)(c1ccccc1)c1ccccc1` (centres undefined), for which the compound was called inactive in assay [1], in assay [2], in [3], in assay [4], in assay [14] and in assay [7]. Moreover, the result in assay [8], in [9], in assay [15], in assay [12], in assay [13] and in assay [16] was inactive. Besides, the compound was classed as inactive in assay [17]. Further, the AC50 in assay [5] was 14.2 µM (active).

As for `COP(=O)(OC)O/C(=C\Cl)c1cc(Cl)c(Cl)cc1Cl`, the AC50 is 154 µM (active) in [1]; 44.3 µM (active) in assay [3]; 26.9 µM (active) in assay [5]; 34.9 µM (active) in assay [7]; 5.86 µM (active) in assay [15]. The result in [2], in assay [4], in assay [14], in assay [9], in [12] and in [13] was inactive. In addition, the result in assay [18] and in assay [17] was inactive.

For the compound `CCNc1nc(NC(C)(C)C)nc(SC)n1`, the AC50 in assay [1] was 144 µM (active); in assay [10] it was 31.8 µM (active). The call in assay [2], in assay [3], in [4], in [5], in [14] and in [7] was inactive. Also, the call in assay [8], in assay [9], in assay [15], in assay [12], in assay [16] and in assay [17] was inactive.

For the origin of these results see PubChem BioAssay (EPA / NIEHS).
